Values joined by “and” are separate entries in the source; they are usually repeats but may differ in a detail not shown here. Equal entries are not always repeated. Among all 16,000 compounds or so, about 5,700 (36%) were called active. Inconclusive results (about 24%) are left out. Calls follow the shape of the dose curve; as a rule, active = well fitted curve in the direction sought with a large enough effect; inconclusive = small, poorly fitted or top-dose-only effect, or effect the other way; inactive = no such curve, though single readings can be large or run the other way. The list shows a part of the results.
biological target: Cytochrome P450 1A2 (Homo sapiens) (UniProt P05177); test: Cytochrome panel assay with activity outcomes; conditions: recombinant CYP, pro-luciferin dealkylation, luminescence, p450-cyp1a2; series mostly up to 57.1 µM; activity, negative = inhibition: at the top concentration
Sequence (P05177 whole entry, looked up): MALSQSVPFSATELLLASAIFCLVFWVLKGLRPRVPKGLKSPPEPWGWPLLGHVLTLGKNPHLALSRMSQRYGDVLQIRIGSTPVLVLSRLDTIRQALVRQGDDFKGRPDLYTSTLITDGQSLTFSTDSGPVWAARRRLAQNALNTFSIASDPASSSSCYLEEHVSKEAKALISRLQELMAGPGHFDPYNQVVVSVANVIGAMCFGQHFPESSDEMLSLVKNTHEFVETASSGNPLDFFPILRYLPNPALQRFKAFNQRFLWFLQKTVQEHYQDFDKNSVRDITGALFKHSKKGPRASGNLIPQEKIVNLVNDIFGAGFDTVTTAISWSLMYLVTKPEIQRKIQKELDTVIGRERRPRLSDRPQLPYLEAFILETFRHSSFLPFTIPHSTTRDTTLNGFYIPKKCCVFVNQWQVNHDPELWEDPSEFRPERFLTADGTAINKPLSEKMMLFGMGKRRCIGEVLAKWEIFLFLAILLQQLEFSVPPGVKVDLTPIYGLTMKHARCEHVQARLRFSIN
% is scaled to controls: 0 for no effect and ±100 for the full control effect.

Row | SMILES | activity, negative = inhibition | AC50
1 | O=C(N/N=C/c1ccc2c(c1)OCO2)/C(=C/c1ccc2c(c1)OCO2)NC(=O)c1ccccc1 | -28.9% (inactive) | –
2 | Cc1cccc(C(=O)NN(C)c2nc(-c3ccccc3)nnc2C(F)(F)F)c1 | 21.4% (inactive) | –
3 | CC[C@H](C(=O)c1cccs1)C(O)(C(F)(F)F)C(F)(F)F | -17.5% [at 2.29 µM] (inactive) | –
4 | CCC(=O)NNC(=O)CCC(=O)Nc1ccccc1 | 2.63% (inactive) | –
5 | CCOc1ccc(-n2c(SCC(=O)Nc3ccc(OC)cc3OC)nc3c(c2=O)SCC3)cc1 | -16.2% (inactive) | –
6 | CCOC(=O)C1=NOC(CNC(=O)C2=NOC(CNC(=O)c3c(-c4ccccc4Cl)noc3C)C2)C1 (stereo not drawn) | 2.92% (inactive) | –
7 | Cc1cc(Br)ccc1NCc1ccccn1 | – | 1.12 µM (active)
8 | CC(C)(C)NC[C@@H](O)c1ccc(O)c(CO)n1 | 10.1% [at 2.29 µM] (inactive) | –
9 | N#Cc1cccc(-c2nc(NCc3ccccc3)c3ccccc3n2)c1 | – | 0.398 µM (active)
10 | Cc1c(OCC(F)(F)F)ccnc1CSc1nc2ccccc2[nH]1 | – | 3.55 µM (active)
11 | CC(C)CO/N=C1/C[C@@H](O)[C@@H](O)[C@@H]2[C@@H]3C(=O)N(Cc4ccc5c(c4)OCO5)C(=O)[C@H]3CC[C@H]12 | 2.96% [at 11.4 µM] (inactive) | –
12 | CC(=O)c1cc(NC(=O)c2cccc(C(F)(F)F)c2)c(=O)oc1/C=C/N(C)C | 3.96% (inactive) | –
13 | COc1ccc(-c2nn(-c3ccccc3)cc2/C=N/NC(=O)c2ccc(Br)o2)cc1 | -27.3% (inactive) | –
14 | CCCn1nc2cc(C(=O)NCCc3ccc(C)cc3)ccc2c1OCC | -23.8% (inactive) | –
15 | O=C(CCCN1CC=C(n2c(=O)[nH]c3ccccc32)CC1)c1ccc(F)cc1 | -11% [at 25.6 µM] (inactive) | –
16 | COC(=O)N1CC(=O)N(OC)C1c1ccc(Cl)cc1Cl (stereo not drawn) | -9.57% (inactive) | –
17 | CCN(CC)N=Nc1[nH]nc2nc(C)cc(C)c12 | – | 2.51 µM (active)
18 | CC1(C)[C@@H]2CC[C@]1(C)[C@@H](OC(=O)/C=C\c1ccccc1)C2 | -3.39% [at 2.29 µM] (inactive) | –
19 | CCOC(=O)c1[nH]c2ccc(Cl)cc2c1-c1ccccc1 | – | 0.398 µM (active)
20 | Nc1nonc1-c1nc2ccccc2n1Cc1ccc(F)cc1Cl | – | 0.2 µM (active)
21 | Cc1cc(Oc2ccccc2)nc(NCc2ccccc2)n1 | – | 12.6 µM (active)
22 | CC1(C)CC2(CCO1)OC(=O)CC2C(=O)NCCc1ccccc1 (stereo not drawn) | 12.8% (inactive) | –

Row | SMILES | activity, negative = inhibition | AC50
23 | COc1ccc(NC(=O)N2CCC3(CC2)CCN(C(=O)c2cccn2C)CC3)cc1 | -8.9% (inactive) | –
24 | COC(=O)c1sccc1NC(=O)c1cc(-c2ccc(C)cc2C)nc2ccccc12 | -22.7% (inactive) | –
25 | Cc1nc(NCc2ccco2)c2c3c(sc2n1)CCC3 | – | 2.51 µM (active)
26 | Cc1cc([N+](=O)[O-])nn1CC(=O)NNC(=S)Nc1ccc(F)cc1 | -10.3% (inactive) | –
27 | Cc1c(C)c(C)c(CC2(C)CSC2)c(CC2(C)CSC2)c1C | -16.1% [at 11.4 µM] (inactive) | –
28 | Cn1c(=O)c2[nH]c(CCCCc3nc4c([nH]3)c(=O)n(C)c(=S)n4C)nc2n(C)c1=S | -13.8% [at 2.29 µM] (inactive) | –
29 | CCC(=O)N1CCc2cc(S(=O)(=O)NC(C(=O)NCc3ccc(F)cc3)C(C)C)ccc21 (stereo not drawn) | -20.8% (inactive) | –
30 | CCCn1c(=O)c2[nH]c(C3CCCC3)nc2n(CCC)c1=O | – | 0.251 µM (active)
31 | O=C(Oc1ccc2c(c1)CN(Cc1ccccc1)CO2)c1ccccc1 | -14.3% [at 2.29 µM] (inactive) | –
32 | C[C@H](O/N=C1/[C@H]2O[C@@H]2[C@@H](O)[C@H]2[C@H]1CCn1c(=O)n(-c3ccccc3)c(=O)n12)c1cn([C@H](CO)Cc2ccccc2)nn1 | -6.4% [at 11.4 µM] (inactive) and 3.91% [at 11.4 µM] (inactive) | –
33 | COC(=O)COc1ccc2c(-c3cccc([N+](=O)[O-])c3)cc(=O)oc2c1 | – | 2 µM (active)
34 | Cc1cc(C)nc(NN2C(=O)/C(=C/c3ccccc3)SC2=S)n1 | -1.03% (inactive) | –
35 | CN(C)Cc1ccccc1-c1cc(-n2ccnc2)ncn1 | – | 5.01 µM (active)
36 | CC(C)C(CCNC(=O)CC(Cc1ccccc1)c1ccco1)c1ccco1 (stereo not drawn) | -28.6% (inactive) | –
37 | Cc1cc(C)n(Cc2ccc(NC(=O)c3ccc(COc4ccccc4Br)cc3)cc2)n1 | 17.9% (inactive) | –
38 | COc1ccc(-c2cc(C(F)(F)F)n3nc(C(=O)NCc4ccco4)c(Cl)c3n2)cc1 | – | 3.55 µM (active)
39 | CCn1c(C)[n+](CCCS(=O)(=O)[O-])c2cc(Cl)c(Cl)cc21 | -7.03% (inactive) | –
40 | COc1cccc(C2C(C(=O)c3cc4ccccc4o3)=C(O)C(=O)N2c2cc(C)on2)c1OC (stereo not drawn) | -22.3% (inactive) | –
41 | Nc1ccc(-c2nc3c(Cl)c(N)ccc3[nH]2)cc1 | – | 0.794 µM (active)
42 | Cc1ccc(SCCNC(=O)c2ccccc2)cc1 | – | 10 µM (active)
43 | C[C@H](CCC(=O)NCC(=O)O)[C@H]1CC[C@H]2[C@H]3[C@@H](C[C@@H](O)[C@]12C)[C@]1(C)CC[C@H](O)C[C@@H]1C[C@@H]3O | -2.83% [at 25.6 µM] (inactive) | –

— PubChem BioAssay AID1851 (National Center for Advancing Translational Sciences (NCATS), 2009)
